These results are taken from ChEMBL document CHEMBL3988442, “University of Dundee, Small-Polar-MMV Screening Library” (2021).

In all, about 48,000 compounds went through this assay and about 13,000 (27%) showed an effect of 50% or more. Some of the results follow.

The subject of this assay is Wolbachia pipientis. The assay can be described thus: Anti-Wolbachia Cell-Based Screen. It is filed as functional. More on the design: scale not given: in the data most compounds retested in dose-response had high values. To be noted: 5 µM.
For `Cn1cc(C(=O)N2CC[C@@H]3[C@@H]2CCN3Cc2cccc(C#N)c2)cn1.O=C(O)C(F)(F)F`, the “Percent Effect” value is reported as -1.669%. With `NCc1cnn(-c2ccccc2C(=O)N2CCCC(C(N)=O)C2)c1` (stereo not given), the “Percent Effect” value was found to be 94.05%. In the case of `CC(C)(C)c1cn2nc(N3CCC[C@@H]3CO)sc2n1`, the “Percent Effect” value is -4.736%.

As for `Cc1ccsc1CN1CCc2c(nc(N3CCCCC3C)[nH]c2=O)C1` (stereo not given), the “Percent Effect” value amounted to 117.5%. With `CC(C)OCC(=O)Nc1ccc(Oc2ccc3c(c2)OCO3)nc1`, the “Percent Effect” value was 77.43%.

With `CN1C(Cn2cccn2)C[C@@H]2CN(C(=O)c3cccc(C#N)c3)CC[C@@H]21.O=C(O)C(F)(F)F.O=C(O)C(F)(F)F` (stereo not given in full), the “Percent Effect” value was 118.1%. For `CC(c1cccs1)N(C)C(=O)c1cc(CN(C)Cc2ccccc2)on1` (stereo not given), the “Percent Effect” value is reported as -11.33%.

Take `O=C(O)C(F)(F)F.O=C(O)C(F)(F)F.c1ccc(CNCC2Cn3nnc(-c4ccncc4)c3CO2)nc1` (stereo not given): the “Percent Effect” value is recorded as 9.944%. The same measure for `CCC1CN(C(=O)c2ccccc2N2CCOCC2)CCN1C(C)C` (stereo not given): 8.112%; for `Cc1ccccc1C(=O)N1CC(C(=O)NCC2CC2)C2(CCOCC2)C1` (stereo not given): -6.965%; for `CNS(=O)(=O)Cc1ccc(CNC(=O)c2ccc(C)[nH]c2=O)cc1`: 6.775%. With `CCc1nc(CN2CCOC(Cn3nc(C)cc3C)C2)no1` (stereo not given) the figure was 85.61%; with `Cc1nccc(NCc2cncc3c2CCN(S(C)(=O)=O)C3)n1.Cl`, 65.34%. For `Cc1cc(CN(C2CC2)C(C)C(C)C)on1` (stereo not given), the “Percent Effect” value is given as 26.3%. With `COCCCN1C(=O)CC[C@H]2CN(Cc3cc4ccccc4o3)CC[C@H]21` the figure was -11.4%; with `CC(C)=CCN1CCNC(=O)C1CC(=O)N1CCc2sccc2C1` (stereo not given), 13%; with `Cc1ccc(C(=O)NCC(O)c2ccc(Cl)s2)c(=O)[nH]1` (stereo not given), -29.35%. As for `Cc1noc([C@@H]2CCO[C@@H]3CCN(C(=O)Cc4ccsc4)C[C@@H]32)n1`, the “Percent Effect” value is recorded as 6.284%.

In the case of `COc1ccccc1CN(Cc1nc2c(cnn2C)c(=O)[nH]1)C1CC1`, the “Percent Effect” value was 17.98%.

As for `CN(C)C(=O)CN1CCC2(CC1)CC(=O)c1c(ccc3ccccc13)O2`, the “Percent Effect” value is listed as 104.8%. As for `CC(C)N1CCc2c(c(COc3cncnc3)nn2CC2CC2)C1.O=C(O)C(F)(F)F`, the “Percent Effect” value is reported as -1.489%.

For `Cn1cc(C(=O)N[C@H]2CN(S(C)(=O)=O)[C@@H]3CCCO[C@H]23)cn1`, the “Percent Effect” value was 0.3212%. With `Cc1cc(NC(=O)CN2CCn3c(nnc3-c3ccccc3)C2)no1`, the “Percent Effect” value is reported as 6.417%. The same measure for `O=C(O)c1cccc(CC2CCN(c3cnccn3)CC2)c1`: -21.8%. Take `CN(C)CC1(O)CCCN(c2nc(-c3ccccc3)no2)CC1` (stereo not given): the “Percent Effect” value is -0.08727%. Regarding `CC(C)(C)c1nc(CNC2CCCN(c3cccnn3)C2)no1` (stereo not given), the “Percent Effect” value was determined as -17.48%. Regarding `CC(=O)c1cccc(-c2c[nH]c(C)n2)c1`, the “Percent Effect” value is recorded as -8.634%.

Take `OCCn1cc(CN2CCN(CCOc3ccccc3F)CC2)cn1`: the “Percent Effect” value is recorded as 2.742%. Regarding `O=C(NCC(O)Cc1ccccc1)c1ccc2[nH]c(=O)[nH]c2c1` (stereo not given), the “Percent Effect” value was determined as 124%. As for `CNCc1cn(CC2CCN(Cc3cccs3)CC2)nn1`, the “Percent Effect” value is listed as 1.439%. `CCC(C)NS(=O)(=O)Cc1cccc(NC(=O)c2cc[nH]c2C)c1` (stereo not given): the “Percent Effect” value is listed as 3.733%. With `CC(C)c1cc(NC2CCCN(C(=O)c3cccs3)C2)ncn1` (stereo not given), the “Percent Effect” value was found to be -8.38%. With `CCNc1cc2c(nn1)CCN(C(=O)Cc1ccc(C)s1)C2` the figure was 107.9%. Consider `NC(=O)C(CNC(=O)CCc1ccccc1)Cc1ccc(F)cc1` (stereo not given), for which the “Percent Effect” value was determined as 119.3%.

Regarding `Cc1ccc(CN2CCc3ncc(CNC(=O)C4CCC4)n3CC2)o1.O=C(O)C(F)(F)F`, the “Percent Effect” value was 89.47%. The same measure for `CCC1CN(Cc2nnc(C(C)C)o2)CCC(=O)N1Cc1ccccc1` (stereo not given): -5.543%; for `COc1ccc(S(=O)(=O)NCCCc2ccc(N(C)C)cc2)cc1F`: 8.354%; for `COCCNS(=O)(=O)c1cccc2c1CN(C(=O)c1ccccc1)CC2`: 14.65%. Consider `CC(C)C(C(N)=O)c1cccc(Cl)c1` (stereo not given), for which the “Percent Effect” value was -0.9613%. Consider `Cc1nc(CN2C(=O)COC3(CCN(Cc4ccsc4)CC3)C2C)cs1.O=C(O)C(F)(F)F` (stereo not given), for which the “Percent Effect” value is given as 114.5%.

Take `COc1cccc(CC2CN(C(=O)c3ccnn3C)CCO2)c1` (stereo not given): the “Percent Effect” value was 14.16%. `O=C(c1cnc(C2CC2)nc1)N1CCC(N2CCC(O)CC2)CC1`: the “Percent Effect” value was -12.63%. The same measure for `Cc1ccc(O)c(C(=O)N2CCC(CN3CCCCCC3)CC2)c1`: 5.424%; for `CCN(Cc1ccc(F)c(F)c1)Cc1nc2c(cnn2C)c(=O)[nH]1`: 128.6%; for `c1c(CN2CCOCC2)nc2n1CCN(CC1CC1)C2`: 101.8%. As for `Cc1ccc(C(=O)N(C)Cc2ccc(Br)o2)c(=O)[nH]1`, the “Percent Effect” value came to 131.8%. Regarding `O=C1CCC(C(=O)N2CCOC(Cc3ccccc3Cl)C2)=NN1` (stereo not given), the “Percent Effect” value was -0.3624%. In the case of `O=C(COCc1nc(-c2ccncc2)no1)N1CCCC1`, the “Percent Effect” value was -11.18%.

On to `CCN(CC)CCNC(=O)c1cc(C(C)C)nc(N2CCCC2)n1`, for which the “Percent Effect” value is reported as 3.007%. With `CNc1cc(N2CCCC2CNCc2cnc(C)cn2)ncn1` (stereo not given) the figure was -4.576%; with `O=C(c1cccs1)N1CCN(C(=O)c2ncoc2-c2ccco2)CC1`, -2.664%; with `CNC(=O)NCC1CCC2(CCN(C(=O)c3ccccn3)CC2)CO1.O=C(O)C(F)(F)F` (stereo not given), 105.2%.

Turning to `COCCN1CCC(CNC(=O)C2(c3ccc(F)cc3)CCC2)CC1`, the “Percent Effect” value is recorded as 107%. Regarding `CCOCCOc1ccccc1C(=O)N1C[C@H](C2CC2)[C@@H](N)C1`, the “Percent Effect” value is recorded as -0.9919%.

`O=S(=O)(NCC1(O)CCCC1)c1ccccc1Br`: the “Percent Effect” value was 2.398%. Regarding `Cc1noc(C)c1CN1CC[C@H]2OCC[C@@H](C(=O)N3CCCO3)[C@H]2C1`, the “Percent Effect” value is recorded as -12.4%. In the case of `COCCn1cc(NC(=O)N(CCC(N)=O)Cc2ccccc2)cn1`, the “Percent Effect” value is on record as -7.009%.

In the case of `Cn1cc(-c2ccc(C3CCCCN3Cc3cccnc3)cn2)cn1` (stereo not given), the “Percent Effect” value is recorded as 97.17%.

Take `CS(=O)(=O)N1CCC(c2nc3ccc(-c4cccc(F)c4)cn3n2)CC1`: the “Percent Effect” value is recorded as 121.7%.

As for `CCOCC1(CNCc2cc(O)c3cc(C)ccc3n2)CC1`, the “Percent Effect” value is 1.355%.

As to `CNC(=O)c1[nH]nc2c1CN(c1cc(C3CCCNC3)nc(C)n1)CC2` (stereo not given), the “Percent Effect” value came out at -2.336%. Regarding `Cc1cccc(COC[C@@]23CCC[C@@H]2CN(S(=O)(=O)N(C)C)C3)n1.O=C(O)C(F)(F)F`, the “Percent Effect” value was -15.69%.

Turning to `CC(=O)NCCCNCc1ccc(Cl)c2cccnc12`, the “Percent Effect” value is given as -6.459%. For `Cc1nc2c(c(NCCNC(=O)C(C)C)n1)Cc1ccccc1OC2`, the “Percent Effect” value was 89.1%. With `O=C(c1cnc(-c2ccccc2)s1)N1CCOC2(CCCC2)C1`, the “Percent Effect” value is -9.958%. With `CN(C)S(=O)(=O)c1cccc(CNc2cc(CO)ccc2Cl)c1`, the “Percent Effect” value was -35.79%. As for `O=C1N(c2ccc(F)cc2)Cc2n[nH]c(=O)n21`, the “Percent Effect” value was 2.178%.

For `O=C(c1c[nH]nn1)N1CCN(C(c2ccccc2)C(F)(F)F)CC1` (stereo not given), the “Percent Effect” value is 0.659%.

On to `Cn1cc(C(=O)NCCCN2CCCCCC2=O)c(-c2cccnc2)n1`, for which the “Percent Effect” value was -24.83%. The same measure for `CS(=O)(=O)NCc1cc(=O)n2c(n1)CN(CC1CC1)CCC2.O=C(O)C(F)(F)F`: 110.4%; for `CN1CCc2nc(N(C)C)nc(N3CCC(O)CC3)c2C1`: 12.64%. Consider `Cc1nc(CN2C(=O)COC3(CCN(C)CC3)C2C)cs1.O=C(O)C(F)(F)F` (stereo not given), for which the “Percent Effect” value is on record as 127.2%. Consider `O=S1(=O)CCN(c2nc(C3CC3)ns2)CC1`, for which the “Percent Effect” value was -15.72%. For the compound `CC(C)(C)C(O)CN1CCN(C(=O)COCC2CC2)CC1` (stereo not given), the “Percent Effect” value was -3.893%. With `COCc1nc2cc(NCc3ccncc3)ccc2o1` the figure was 5.074%.

For the compound `O=S(=O)(N1CCOCC1)N1CCOC(CCCc2ccccc2)C1` (stereo not given), the “Percent Effect” value was 5.354%.

With `CCN(CC)C(=O)c1ccc(Cl)c(NC(=O)c2cc(C(C)C)on2)c1`, the “Percent Effect” value was determined as 105.3%. With `CC(=O)NC1CCCN(C(=O)NCc2cccnc2-n2cccn2)C1` (stereo not given) the figure was -5.614%; with `CC(C)(C)c1nc(CN2CCCC(Cn3cncn3)C2)cs1` (stereo not given), 5.475%. For the compound `O=C(c1cc2c([nH]c1=O)CCC2)N1CCCC1c1cccnc1` (stereo not given), the “Percent Effect” value stood at -4.003%. Turning to `CN(C)CC1(O)CCCN(Cc2cnc(-c3ccco3)nc2)CC1` (stereo not given), the “Percent Effect” value amounted to 2.959%.

`CCC1CN(C(=O)c2ccccc2C#N)CCN1C(C)C` (stereo not given): the “Percent Effect” value is -3.955%. `Cc1noc(C)c1CN1CCN(C(=O)Cn2cncn2)CC1`: the “Percent Effect” value came out at -5.281%. Consider `CCCC(=O)N(C)Cc1nc(N2CCCC2)ncc1-c1ccncc1.Cl`, for which the “Percent Effect” value amounted to 137.6%. Consider `Cc1nn(C)c(N(C)C)c1CNC1CCOc2c(F)cccc21` (stereo not given), for which the “Percent Effect” value was -12.9%. Regarding `COc1ccc(-c2nnc([C@H]3CCN(C4CCC4)C3)o2)cc1`, the “Percent Effect” value stood at -7.791%.

Regarding `Cc1cc(S(=O)(=O)N2CCC(N3CCC(O)C3)CC2)c(Cl)cc1Cl` (stereo not given), the “Percent Effect” value came out at -12.47%.

In the case of `Cc1ccc(C(CNCC2CC2)N2CCOCC2)s1` (stereo not given), the “Percent Effect” value is recorded as -12.57%. Take `Cc1csc(N2CCCN(C(=O)C3(C#N)CCCCC3)CC2)n1`: the “Percent Effect” value is on record as -2.808%. The same measure for `O=C(c1cccnc1-n1cncn1)N1CCc2ccccc2C1`: 12.03%; for `O=C(Nc1cnccn1)[C@@H]1C[C@H]2OCC[C@H]2N(c2ncc(F)cn2)C1`: -10.05%.

In the case of `CN(C)C(=O)CO[C@H]1CN(Cc2cccc(C#N)c2)[C@@H]2COC[C@H]12.O=C(O)C(F)(F)F`, the “Percent Effect” value is -2.281%.

For `CCC(=O)NC(Cc1cc(N(C)C)nc(C2CC2)n1)c1ccccc1` (stereo not given), the “Percent Effect” value turned out to be 105%.

Consider `Cc1ccc(C(=O)NC(C)Cn2cccn2)c(=O)[nH]1` (stereo not given), for which the “Percent Effect” value was -0.2392%. Take `CCN1CCC(CNC(=O)Nc2cnn(CC(N)=O)c2)C1` (stereo not given): the “Percent Effect” value worked out at -9.388%. As to `O=C(O)[C@@H]1CN(Cc2nc3ncccn3n2)C[C@H]1c1cccc(F)c1`, the “Percent Effect” value is 4.961%. The same measure for `Cc1ccccc1CN1CCCN(S(=O)(=O)N(C)C2CCCCC2)CC1`: -4.096%. Regarding `CC(C)c1nccn1CCCNC(=O)c1ccc(-c2cn[nH]c2)nc1`, the “Percent Effect” value is -8.447%. Regarding `COc1cccc(CNc2nc(O)cc(C3CC(=O)N(C)C3)n2)c1` (stereo not given), the “Percent Effect” value was -3.669%. In the case of `Cc1cc(CN2CCN(c3ccc4nncn4n3)C(C)C2)on1` (stereo not given), the “Percent Effect” value came to 105.9%. For the compound `CC(C)N(C)CC(=O)N(C)C(c1cccc(F)c1)c1ccccn1` (stereo not given), the “Percent Effect” value is reported as 102.7%. The same measure for `Cc1ccccc1C(CNC(=O)CSc1nnc(N)s1)N(C)C` (stereo not given): -0.498%. With `COCCN1CCN(Cc2c(C3CCNCC3)[nH]c3ncccc23)CC1.Cl` the figure was 66.52%; with `CCn1ccnc1CN1CCCN(CC2CC2)C(C(C)C)C1` (stereo not given), -2.193%; with `O=C1CN(Cc2ccc(-c3ccccc3C(=O)O)cc2)CCN1`, 3.495%.
